Values joined by “and” are separate entries in the source; they are usually repeats but may differ in a detail not shown here. Identical values can stand only once. Where a structure was tested more than once in an assay, its records may differ in their call. Active and inactive are the calls of the source. The calls were made as follows: active = hit-call score of the fitted dose curve at least 0.9, where 1 is the maximum; inactive = score below 0.9.
Legend:
[1] = ATG_E_Box_CIS: Attagene CIS-FACTORIAL HepG2 Assay for human Enhancer Box (E-box) (AID 2282936); details: HepG2 E-box cis-reporter transcription, actives raise or lower the signal
Method in brief: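 Endogenous transcription factor activity was sensed in human HepG2 liver cells through transfected cis-promoter reporter units. After 24 h of dosing, total RNA was reverse-transcribed and reporter cDNA resolved by capillary electrophoresis.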

[2] = ATG_M_61_CIS: Attagene CIS-FACTORIAL HepG2 Assay for M61 Transcription Factor (Internal Marker) (AID 2282937); details: HepG2 Attagene CIS-FACTORIAL M61 internal marker reporter; actives raise or lower the signal
Method in brief: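 Multiplexed reporter mRNA assay, HepG2 human hepatoma cells, 24 h treatment. Signal: FAM-labelled, HpaI-digested RT-PCR fragments by CE. Fit: bidirectional, baseline DMSO.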

[3] = ATG_M_19_CIS: Attagene CIS-FACTORIAL HepG2 Assay for M19 Transcription Factor (Internal Marker) (AID 2282939); details: HepG2 Attagene CIS-FACTORIAL M19 internal marker reporter; actives raise or lower the signal
Method in brief: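 HepG2 cells transiently transfected with cis-regulated multiple reporter transcription units were dosed for 24 h; reporter mRNA was quantified by RT-PCR, 6-FAM primer-extension labelling, HpaI digestion and capillary electrophoresis, with bidirectional fitting against DMSO baseline.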

[4] = ATG_ERE_CIS: Attagene CIS-FACTORIAL HepG2 Assay for Estrogen Response Element (ERE) (AID 2282940); details: HepG2 ERE cis-reporter, Attagene RNA transcript; actives raise or lower the signal
Method in brief: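 HepG2 cells transiently transfected with cis-promoter-driven multiplexed reporter transcription units report endogenous TF activity. After 24 h compound exposure, reporter mRNA is quantified by RT-PCR with capillary electrophoresis fluorescence; bidirectional fitting versus DMSO baseline.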

[5] = ATG_Ets_CIS: Attagene CIS-FACTORIAL HepG2 Assay for human Erythroblast Transformation Specific (ETS) (AID 2282941); details: HepG2 ETS cis-reporter transcription, actives raise or lower the signal
Method in brief: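 Endogenous transcription factor activity read as reporter mRNA via RT-PCR and capillary electrophoresis, with gain or loss fitted bidirectionally against DMSO. Human HepG2 liver cells, transiently transfected CIS reporter constructs, 24 h exposure.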

[6] = target: Hepatocyte nuclear factor 3-beta (Homo sapiens) (UniProt Q9Y261); test: ATG_FoxA2_CIS: Attagene CIS-FACTORIAL HepG2 Assay for human Forkhead box A2 (FOXA2) (AID 2282942); details: HepG2 cis-reporter transcription factor activity, 24 h; actives raise or lower the signal
Sequence of Hepatocyte nuclear factor 3-beta (Homo sapiens) (Q9Y261 whole entry, looked up): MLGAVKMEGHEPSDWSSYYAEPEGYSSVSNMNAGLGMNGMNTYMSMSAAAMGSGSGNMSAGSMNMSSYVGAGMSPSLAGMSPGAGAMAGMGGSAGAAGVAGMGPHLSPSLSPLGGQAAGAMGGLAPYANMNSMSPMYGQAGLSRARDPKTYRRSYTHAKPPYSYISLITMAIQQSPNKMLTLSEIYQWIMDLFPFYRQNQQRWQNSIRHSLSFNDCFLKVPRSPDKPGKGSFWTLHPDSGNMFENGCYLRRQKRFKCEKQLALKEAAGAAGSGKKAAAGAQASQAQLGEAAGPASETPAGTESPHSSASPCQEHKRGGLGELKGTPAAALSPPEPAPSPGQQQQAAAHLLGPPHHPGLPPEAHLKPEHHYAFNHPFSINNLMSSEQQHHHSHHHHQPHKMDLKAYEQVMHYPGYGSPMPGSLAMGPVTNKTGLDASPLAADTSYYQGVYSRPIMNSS
Method in brief: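 Multiplexed cis-element reporter assay in transiently transfected HepG2. Twenty-four hours post-dosing, RNA was reverse-transcribed, amplified, FAM-labelled, HpaI-digested and separated by CE. Activity gain or loss relative to DMSO.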

[7] = ATG_FoxO_CIS: Attagene CIS-FACTORIAL HepG2 Assay for human Forkhead box O (FoxO) (AID 2282943); details: HepG2 Attagene cis-reporter, FoxO element, mRNA; actives raise or lower the signal
Method in brief: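 24 h chemical exposure, HepG2 with transient cis-MRTU transfection. RNA extraction, oligo(dT) RT, reporter-specific PCR, primer-extension labelling, HpaI digestion, CE fragment analysis; bidirectional fit, DMSO baseline.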

[8] = ATG_GATA_CIS: Attagene CIS-FACTORIAL HepG2 Assay for human GATA Binding Protein (AID 2282944); details: HepG2 GATA cis-element reporter, Attagene multiplex mRNA; actives raise or lower the signal
Method in brief: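 HepG2 cells transiently transfected with multiplexed cis-element reporter units reflecting endogenous transcription factor activity; reporter mRNA measured after 24 h dosing by RT-PCR, 6-FAM labeling, HpaI digestion and capillary electrophoresis. Bidirectional fitting versus DMSO baseline.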

[9] = ATG_GLI_CIS: Attagene CIS-FACTORIAL HepG2 Assay for human Zinc Finger Protein GLI1 (AID 2282945); details: HepG2, Attagene cis-factorial reporter mRNA, GLI element; actives raise or lower the signal
Method in brief: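 HepG2 cells transiently transfected with cis-promoter multiplexed reporter units report endogenous transcription factor activity. After 24 h chemical exposure, reporter mRNA was quantified by RT-PCR, 6-FAM labelling, HpaI digestion and capillary electrophoresis, with bidirectional fitting against DMSO.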

[10] = target: Bile acid receptor (Homo sapiens) (UniProt Q96RI1); test: ATG_IR1_CIS: Attagene CIS-FACTORIAL HepG2 Assay for human Nuclear Receptor Subfamily 1 Group H Member 4 (NR1H4), IR1 submotif (AID 2282946); details: IR1 reporter transcription, actives raise or lower the signal
Sequence of Bile acid receptor (Homo sapiens) (Q96RI1 whole entry, looked up): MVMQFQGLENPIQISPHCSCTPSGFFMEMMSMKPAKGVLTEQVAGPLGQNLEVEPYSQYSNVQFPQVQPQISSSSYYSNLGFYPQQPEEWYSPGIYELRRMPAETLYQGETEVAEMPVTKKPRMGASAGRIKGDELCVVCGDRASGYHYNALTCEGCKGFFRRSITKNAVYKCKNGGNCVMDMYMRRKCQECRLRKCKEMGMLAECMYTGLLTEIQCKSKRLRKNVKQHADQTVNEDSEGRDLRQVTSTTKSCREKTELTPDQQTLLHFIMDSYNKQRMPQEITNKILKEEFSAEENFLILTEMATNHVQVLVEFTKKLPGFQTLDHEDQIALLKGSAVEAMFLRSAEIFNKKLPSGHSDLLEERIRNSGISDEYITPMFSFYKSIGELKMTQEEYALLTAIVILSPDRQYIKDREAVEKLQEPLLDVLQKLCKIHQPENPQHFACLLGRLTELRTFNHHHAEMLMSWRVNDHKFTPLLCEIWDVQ
Method in brief: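 Readout: reporter transcript levels by RT-PCR with fluorescent capillary electrophoresis, from HepG2 cells transiently transfected with multiplexed cis-regulated reporters and dosed 24 h. Gain- or loss-of-signal fitted versus DMSO negative control.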

[11] = ATG_GRE_CIS: Attagene CIS-FACTORIAL HepG2 Assay for human Glucocorticoid Response Elements (GRE) (AID 2282947); details: HepG2 GRE cis-reporter, Attagene multiplex mRNA; actives raise or lower the signal
Method in brief: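 Cells (HepG2) bearing transfected cis-promoter reporter transcription units were treated with chemical for 24 hours. Reporter mRNA was measured via RT-PCR with capillary electrophoresis, and activity was fitted in both directions relative to DMSO.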

[12] = ATG_M_32_CIS: Attagene CIS-FACTORIAL HepG2 Assay for M32 Transcription Factor (Internal Marker) (AID 2282949); details: HepG2 Attagene cis-factorial M32 reporter, mRNA; actives raise or lower the signal;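 also: background control marker of the multiplexed CIS panel rather than a real target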
Method in brief: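 HepG2 human liver cells transiently transfected with cis-promoter-driven multiple reporter transcription units, dosed 24 h. Reporter mRNA quantified by RT-PCR, FAM-labelled primer extension, HpaI digest and capillary electrophoresis; bidirectional fit versus DMSO baseline.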

[13] = ATG_M_06_CIS: Attagene CIS-FACTORIAL HepG2 Assay for M06 Transcription Factor (Internal Marker) (AID 2282950); details: HepG2 Attagene CIS-FACTORIAL M06 internal marker reporter; actives raise or lower the signal
Method in brief: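 HepG2 cells transiently transfected with cis-regulated multiple reporter transcription units were exposed to chemical for 24 h; reporter mRNA was quantified by RT-PCR, 6-FAM primer labelling, HpaI digestion and capillary electrophoresis, fitted bidirectionally against DMSO.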

[14] = target: Hypoxia-inducible factor 1-alpha (Homo sapiens) (UniProt Q16665); test: ATG_HIF1a_CIS: Attagene CIS-FACTORIAL HepG2 Assay for human Hypoxia Inducible Factor 1 (HIF1A) (AID 2282951); details: HepG2 Attagene cis-factorial HIF1a reporter transcription; actives raise or lower the signal
Sequence of Hypoxia-inducible factor 1-alpha (Homo sapiens) (Q16665 whole entry, looked up): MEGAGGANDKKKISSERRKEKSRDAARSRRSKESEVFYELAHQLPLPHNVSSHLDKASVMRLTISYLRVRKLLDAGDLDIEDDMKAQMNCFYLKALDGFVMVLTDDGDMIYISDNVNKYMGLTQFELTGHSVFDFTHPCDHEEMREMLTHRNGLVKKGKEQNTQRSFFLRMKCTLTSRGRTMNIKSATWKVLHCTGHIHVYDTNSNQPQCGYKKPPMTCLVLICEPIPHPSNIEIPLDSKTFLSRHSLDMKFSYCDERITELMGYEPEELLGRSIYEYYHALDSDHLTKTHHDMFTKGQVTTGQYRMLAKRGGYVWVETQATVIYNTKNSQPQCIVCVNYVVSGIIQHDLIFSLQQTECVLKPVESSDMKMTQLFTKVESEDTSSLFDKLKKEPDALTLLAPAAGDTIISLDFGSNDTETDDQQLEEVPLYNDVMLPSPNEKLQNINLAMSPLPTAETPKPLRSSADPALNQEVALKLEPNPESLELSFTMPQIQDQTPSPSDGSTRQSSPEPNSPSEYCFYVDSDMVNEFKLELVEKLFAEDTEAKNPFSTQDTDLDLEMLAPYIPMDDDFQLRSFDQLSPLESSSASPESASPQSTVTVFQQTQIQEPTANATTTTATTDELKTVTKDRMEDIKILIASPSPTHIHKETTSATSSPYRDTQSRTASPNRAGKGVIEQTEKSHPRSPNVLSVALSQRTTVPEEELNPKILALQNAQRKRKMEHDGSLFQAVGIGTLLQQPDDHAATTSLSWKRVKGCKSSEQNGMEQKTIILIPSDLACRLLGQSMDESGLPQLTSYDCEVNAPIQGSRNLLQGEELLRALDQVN
Method in brief: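 Cis-element reporter constructs were transiently transfected into HepG2 cells, which were treated for 24 h; reporter RNA was reverse-transcribed, amplified, labelled and resolved by capillary electrophoresis.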

[15] = target: Hepatocyte nuclear factor 6 (Homo sapiens) (UniProt Q9UBC0); test: ATG_HNF6_CIS: Attagene CIS-FACTORIAL HepG2 Assay for human Hepatocyte Nuclear Factor 6 (HNF6) (AID 2282952); details: HepG2 Attagene cis-factorial HNF6 reporter transcription; actives raise or lower the signal
Sequence of Hepatocyte nuclear factor 6 (Homo sapiens) (Q9UBC0 whole entry, looked up): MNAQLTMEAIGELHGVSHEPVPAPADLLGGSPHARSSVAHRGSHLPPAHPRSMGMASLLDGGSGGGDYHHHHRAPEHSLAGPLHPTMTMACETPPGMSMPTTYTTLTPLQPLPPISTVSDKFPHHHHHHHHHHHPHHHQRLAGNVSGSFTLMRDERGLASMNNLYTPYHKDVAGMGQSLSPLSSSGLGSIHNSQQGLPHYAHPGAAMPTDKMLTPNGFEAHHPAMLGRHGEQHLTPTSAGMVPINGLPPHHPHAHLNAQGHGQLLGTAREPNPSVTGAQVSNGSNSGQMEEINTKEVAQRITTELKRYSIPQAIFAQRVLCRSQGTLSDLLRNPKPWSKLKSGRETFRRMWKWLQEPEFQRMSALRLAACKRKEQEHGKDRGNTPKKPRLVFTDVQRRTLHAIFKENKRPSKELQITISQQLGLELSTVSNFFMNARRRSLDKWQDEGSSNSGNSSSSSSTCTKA
Method in brief: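 Activity values derive from bidirectional fitting against DMSO of reporter mRNA levels, measured by capillary electrophoresis of labelled RT-PCR products from HepG2 cells exposed 24 h.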

[16] = target: Heat shock factor protein 1 (Homo sapiens) (UniProt Q00613); test: ATG_HSE_CIS: Attagene CIS-FACTORIAL HepG2 Assay for human Heat Shock Transcription Factor 1 (HSE) (AID 2282953); details: HepG2 HSE cis-reporter, Attagene RNA transcription; actives raise or lower the signal
Sequence of Heat shock factor protein 1 (Homo sapiens) (Q00613 whole entry, looked up): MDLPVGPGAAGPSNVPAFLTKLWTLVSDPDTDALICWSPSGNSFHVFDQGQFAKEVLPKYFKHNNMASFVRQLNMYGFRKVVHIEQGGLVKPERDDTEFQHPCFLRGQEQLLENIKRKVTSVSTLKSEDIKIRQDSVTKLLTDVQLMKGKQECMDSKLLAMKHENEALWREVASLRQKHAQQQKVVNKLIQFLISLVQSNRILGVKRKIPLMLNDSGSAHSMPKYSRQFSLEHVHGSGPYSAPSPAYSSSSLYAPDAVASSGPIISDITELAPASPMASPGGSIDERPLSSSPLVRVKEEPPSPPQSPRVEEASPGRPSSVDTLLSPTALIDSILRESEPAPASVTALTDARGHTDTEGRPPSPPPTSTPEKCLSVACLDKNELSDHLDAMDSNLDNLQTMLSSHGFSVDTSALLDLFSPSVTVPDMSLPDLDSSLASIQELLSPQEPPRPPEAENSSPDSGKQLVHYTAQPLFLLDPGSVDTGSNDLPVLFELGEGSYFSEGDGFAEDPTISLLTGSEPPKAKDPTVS
Method in brief: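 HepG2 cells transiently transfected with multiple reporter transcription units under cis-regulatory promoter control, measuring endogenous transcription factor activity. After 24 h chemical exposure, reporter mRNA quantified by RT-PCR, fluorescent labelling, HpaI digestion and capillary electrophoresis; bidirectional fit versus DMSO.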

[17] = ATG_MRE_CIS: Attagene CIS-FACTORIAL HepG2 Assay for human Metal Responsive Element (MRE) (AID 2282954); details: HepG2 MRE cis-reporter transcription, Attagene multiplex; actives raise or lower the signal
Method in brief: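 Cells were transfected with cis-promoter reporter transcription units, then dosed for 24 h. RNA was reverse-transcribed, amplified, fluorescently labelled and resolved by capillary electrophoresis, and activity was fitted in both directions relative to DMSO.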

[18] = ATG_PBREM_CIS: Attagene CIS-FACTORIAL HepG2 Assay for human Phenobarbital-responsive Enhancer Module (PBREM) (AID 2282955); details: HepG2 PBREM cis-reporter, Attagene multiplexed transcription; actives raise or lower the signal
Method in brief: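 Multiplexed cis-reporter readout in human hepatoma HepG2 cells; PBREM-regulated transcript quantified after 24 h exposure by fluorescent RT-PCR fragment analysis. Signal changes up or down fitted relative to DMSO.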

[19] = ATG_EGR_CIS: Attagene CIS-FACTORIAL HepG2 Assay for human Early Growth Response 1 (EGR1) (AID 2282938); details: HepG2 Attagene CIS-FACTORIAL EGR reporter mRNA; actives raise or lower the signal
Method in brief: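 Multiplexed cis-reporter system in human hepatoma HepG2 cells, transiently transfected. Cells are dosed for 24 h; reporter transcripts are amplified, fluorescently tagged and sized by capillary electrophoresis, with DMSO as negative control.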

[20] = ATG_ISRE_CIS: Attagene CIS-FACTORIAL HepG2 Assay for human Interferon Regulatory Factor 1 (IRF1) binding to an Interferon-Stimulated Response Element (ISRE) (AID 2282948); details: HepG2 ISRE cis-reporter (Attagene), mRNA transcription readout; actives raise or lower the signal
Method in brief: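 Endogenous transcription factor activity read as reporter transcript abundance via RT-PCR and capillary electrophoresis. HepG2 cells transiently transfected, 24 h chemical exposure. Gain or loss fitted against DMSO baseline.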

Measured: AC50

O=c1[nH]sc2ccccc12
active: [14] 8.86 µM | [16] 52.8 µM
not listed: [19] | [20]
inactive: all other assays above

CN1C(=O)CC[C@H]1c1cccnc1
not listed: [4] | [8] | [10] | [11] | [14] | [20]
inactive: all other assays above

O=C1c2ccccc2C(=O)N1CCc1noc(-c2ccc(CN3CCCCCC3)s2)n1
active: [14] 51.2 µM | [17] 84.5 µM | [18] 24.1 µM
not listed: [8] | [11] | [19] | [20]
inactive: all other assays above

Clc1ccccc1C(c1ccccc1)(c1ccccc1)n1ccnc1
active: [4] 0.438 µM | [8] 15.6 µM | [20] 11.1 µM | [16] 19.1 µM | [17] 15 µM | [18] 11.1 µM
not listed: [14] | [19]
inactive: all other assays above

CO[C@H]1/C=C/O[C@@]2(C)Oc3c(C)c(O)c4c(O)c(c(/C=N/N5CCN(C)CC5)c(O)c4c3C2=O)NC(=O)/C(C)=C\C=C\[C@H](C)[C@H](O)[C@@H](C)[C@@H](O)[C@@H](C)[C@H](OC(C)=O)[C@@H]1C
not listed: [4] | [10] | [11] | [14] | [19] | [20]
inactive: all other assays above

c1ccc2n[nH]nc2c1
not listed: [4] | [8] | [10]
inactive: all other assays above

COCC(C)OCC(C)OCC(C)O (centres undefined)
not listed: [19]
inactive: all other assays above

CCCCCCCCCCCC[N+](C)(C)C
inactive: [2] | [19] | [3] | [5] | [6] | [7] | [9] | [10] | [11] | [12] | [13] | [14] | [15] | [16] | [17] | [18]
active: [1] 33.4 µM and 22.5 µM | [20] 16.6 µM and 15.3 µM | [17] 33.4 µM

OCCO
active: [14] 51.2 µM
not listed: [8] | [11] | [19] | [20]
inactive: all other assays above

CCOC(=O)O[C@H](C)OC(=O)c1ccc2c(c1)cc(C(=O)NC1CCN(C(C)C)CC1)n2Cc1cc(-c2ccc(Cl)s2)on1
active: [4] 33 µM | [14] 20.9 µM | [17] 51.1 µM
not listed: [19]
inactive: all other assays above

c1ccc2ccccc2c1
inactive: [1] | [2] | [3] | [4] | [5] | [6] | [7] | [8] | [9] | [10] | [20] | [12] | [13] | [14] | [15] | [16] | [17]
active: [15] 100 µM

O=C(O)Cn1c(=O)n(Cc2ccc(Br)cc2F)c(=O)c2ccc(Cl)cc21
not listed: [19]
inactive: all other assays above

CCCOC(=O)c1cc(O)c(O)c(O)c1
active: [4] 12.4 µM | [14] 65.1 µM
not listed: [19] | [20]
inactive: all other assays above

CC1(C)NC(=O)N(c2ccc([N+](=O)[O-])c(C(F)(F)F)c2)C1=O
not listed: [4] | [8] | [11] | [14] | [19] | [20]
inactive: all other assays above
